Measured values reported in the supplement of paper PMC11732987, “Enantioselective OTUD7B fragment discovery through chemoproteomics screening and high-throughput optimisation” (Communications Chemistry, 2025).

Assays:
Assay in all cases: log2 ratio of Biotin-Ahx-Ub-VS probe labelling (fragment/DMSO); higher = less target engagement (more negative = stronger competition), active = hit call of the paper (q ≤ 0.05, log2 ratio ≤ -1)
Conditions in all cases: compound concentration: 200 uM; treatment time: 3 h
OTUD6B = molecular target: T1, OTUD6B (UniProt Q8N6M0)
T1 sequence (whole entry): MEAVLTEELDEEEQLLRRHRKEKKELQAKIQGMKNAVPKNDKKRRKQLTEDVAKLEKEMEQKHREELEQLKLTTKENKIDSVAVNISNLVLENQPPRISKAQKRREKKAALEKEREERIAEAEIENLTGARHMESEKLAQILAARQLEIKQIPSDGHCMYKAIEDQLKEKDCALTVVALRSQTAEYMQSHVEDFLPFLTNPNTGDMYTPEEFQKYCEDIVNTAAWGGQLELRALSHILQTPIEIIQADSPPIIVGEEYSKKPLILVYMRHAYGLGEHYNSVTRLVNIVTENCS
In short: (§1)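 Labelling with Biotin-Ahx-Ub-VS (0.5 µM final, 1 h) followed a 3 h triplicate treatment of HEK293T lysate (495 µg per sample, Tris/CHAPS/IGEPAL buffer with protease inhibitors) with fragment at 200 µM or vehicle. Labelled DUBs were NeutrAvidin-enriched, digested with LysC and trypsin, and run by diaPASEF LC-MS/MS. The values, average log2 fragment/vehicle ratios by unpaired t-test, come from global-median-normalised Spectronaut label-free quantities. Proteins with ≥2 unique peptides were used.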

OTUD7B = molecular target: T2, OTUD7B (UniProt Q6GQQ9)
T2 sequence (whole entry): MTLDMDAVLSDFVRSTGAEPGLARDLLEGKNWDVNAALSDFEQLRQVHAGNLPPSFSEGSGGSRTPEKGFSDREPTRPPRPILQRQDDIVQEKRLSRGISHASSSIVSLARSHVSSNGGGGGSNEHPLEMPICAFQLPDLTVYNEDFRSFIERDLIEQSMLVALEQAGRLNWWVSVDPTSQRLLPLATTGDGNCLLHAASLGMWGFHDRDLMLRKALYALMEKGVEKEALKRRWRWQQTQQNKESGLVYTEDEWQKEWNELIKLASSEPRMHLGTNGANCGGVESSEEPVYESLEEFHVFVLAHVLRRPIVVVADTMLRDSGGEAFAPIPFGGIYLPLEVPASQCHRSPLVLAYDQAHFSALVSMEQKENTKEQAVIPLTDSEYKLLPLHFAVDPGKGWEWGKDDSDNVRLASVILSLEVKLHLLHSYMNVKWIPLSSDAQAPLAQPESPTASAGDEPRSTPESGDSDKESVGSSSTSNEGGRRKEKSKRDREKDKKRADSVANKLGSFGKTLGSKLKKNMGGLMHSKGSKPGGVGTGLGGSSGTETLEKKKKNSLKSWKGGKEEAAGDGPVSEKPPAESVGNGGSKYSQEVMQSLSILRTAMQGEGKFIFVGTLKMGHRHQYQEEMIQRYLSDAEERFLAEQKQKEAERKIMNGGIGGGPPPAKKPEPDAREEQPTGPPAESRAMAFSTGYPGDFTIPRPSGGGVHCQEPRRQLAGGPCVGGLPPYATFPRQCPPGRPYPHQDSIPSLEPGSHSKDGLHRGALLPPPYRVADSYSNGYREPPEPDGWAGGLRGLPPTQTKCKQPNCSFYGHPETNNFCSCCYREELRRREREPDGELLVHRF
In short: as §1

PRPF8 = PRPF8 (UniProt Q6P2Q9)
In short: as §1

PSMD7 = molecular target: T3, PSMD7 (UniProt P51665)
T3 sequence (whole entry): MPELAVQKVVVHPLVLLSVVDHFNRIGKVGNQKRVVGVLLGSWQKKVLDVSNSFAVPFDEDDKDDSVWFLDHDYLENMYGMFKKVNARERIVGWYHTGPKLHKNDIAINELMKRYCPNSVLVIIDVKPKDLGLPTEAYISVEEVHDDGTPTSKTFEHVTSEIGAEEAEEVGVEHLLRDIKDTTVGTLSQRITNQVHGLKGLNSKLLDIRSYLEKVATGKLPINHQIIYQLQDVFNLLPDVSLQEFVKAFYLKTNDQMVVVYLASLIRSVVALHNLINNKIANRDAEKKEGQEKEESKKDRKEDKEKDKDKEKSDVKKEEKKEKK
In short: as §1

UCHL1 = UCHL1 (UniProt P09936)
In short: as §1

UCHL3 = molecular target: T4, UCHL3 (UniProt P15374)
T4 sequence (whole entry): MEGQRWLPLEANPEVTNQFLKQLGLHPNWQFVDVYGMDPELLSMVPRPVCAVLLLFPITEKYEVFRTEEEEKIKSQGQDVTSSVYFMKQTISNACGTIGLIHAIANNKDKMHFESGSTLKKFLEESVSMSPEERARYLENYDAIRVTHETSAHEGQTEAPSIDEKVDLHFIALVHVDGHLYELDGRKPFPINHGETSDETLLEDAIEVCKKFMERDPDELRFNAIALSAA
In short: as §1

UCHL5 = molecular target: T5, UCHL5 (UniProt Q9Y5K5)
T5 sequence (whole entry): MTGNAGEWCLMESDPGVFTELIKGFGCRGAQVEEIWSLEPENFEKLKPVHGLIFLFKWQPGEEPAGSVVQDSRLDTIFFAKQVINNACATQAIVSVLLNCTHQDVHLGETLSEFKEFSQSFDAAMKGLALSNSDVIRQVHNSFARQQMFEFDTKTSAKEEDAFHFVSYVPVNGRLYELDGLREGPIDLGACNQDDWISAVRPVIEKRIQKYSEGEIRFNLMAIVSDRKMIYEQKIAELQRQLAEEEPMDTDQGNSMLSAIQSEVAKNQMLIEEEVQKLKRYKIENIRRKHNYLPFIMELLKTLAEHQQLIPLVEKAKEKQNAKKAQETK
In short: as §1

USP10 = USP10 (UniProt Q14694)
In short: as §1

USP15 = molecular target: T6, USP15 (UniProt Q9Y4E8)
T6 sequence (whole entry): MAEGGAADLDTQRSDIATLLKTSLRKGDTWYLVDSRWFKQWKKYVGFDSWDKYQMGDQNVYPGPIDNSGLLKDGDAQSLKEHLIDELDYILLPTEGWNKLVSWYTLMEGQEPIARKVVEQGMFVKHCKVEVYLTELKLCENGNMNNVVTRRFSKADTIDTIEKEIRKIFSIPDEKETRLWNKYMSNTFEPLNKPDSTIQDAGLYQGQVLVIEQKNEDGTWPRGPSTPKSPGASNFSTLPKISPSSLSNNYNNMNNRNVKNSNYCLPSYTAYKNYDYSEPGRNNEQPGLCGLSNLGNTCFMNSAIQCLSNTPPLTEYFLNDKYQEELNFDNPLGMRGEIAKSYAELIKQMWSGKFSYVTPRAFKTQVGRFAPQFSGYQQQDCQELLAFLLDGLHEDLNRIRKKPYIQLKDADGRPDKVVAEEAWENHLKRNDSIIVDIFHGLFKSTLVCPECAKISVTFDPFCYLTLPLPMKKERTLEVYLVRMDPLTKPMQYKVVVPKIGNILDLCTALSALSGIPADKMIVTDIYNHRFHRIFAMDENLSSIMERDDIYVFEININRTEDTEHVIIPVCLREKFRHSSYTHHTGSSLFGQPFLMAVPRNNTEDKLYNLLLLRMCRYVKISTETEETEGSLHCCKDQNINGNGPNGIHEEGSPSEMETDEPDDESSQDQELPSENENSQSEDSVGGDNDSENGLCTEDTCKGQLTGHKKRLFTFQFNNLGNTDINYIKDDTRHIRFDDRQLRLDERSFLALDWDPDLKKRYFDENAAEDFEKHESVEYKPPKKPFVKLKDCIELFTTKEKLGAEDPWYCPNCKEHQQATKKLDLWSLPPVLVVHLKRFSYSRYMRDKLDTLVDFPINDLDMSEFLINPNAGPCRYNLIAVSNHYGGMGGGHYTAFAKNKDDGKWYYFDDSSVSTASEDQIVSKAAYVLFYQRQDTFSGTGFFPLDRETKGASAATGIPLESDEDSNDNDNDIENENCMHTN
In short: as §1

Measured: log2 ratio of Biotin-Ahx-Ub-VS probe labelling

Sequence of USP10 (Q14694 whole entry): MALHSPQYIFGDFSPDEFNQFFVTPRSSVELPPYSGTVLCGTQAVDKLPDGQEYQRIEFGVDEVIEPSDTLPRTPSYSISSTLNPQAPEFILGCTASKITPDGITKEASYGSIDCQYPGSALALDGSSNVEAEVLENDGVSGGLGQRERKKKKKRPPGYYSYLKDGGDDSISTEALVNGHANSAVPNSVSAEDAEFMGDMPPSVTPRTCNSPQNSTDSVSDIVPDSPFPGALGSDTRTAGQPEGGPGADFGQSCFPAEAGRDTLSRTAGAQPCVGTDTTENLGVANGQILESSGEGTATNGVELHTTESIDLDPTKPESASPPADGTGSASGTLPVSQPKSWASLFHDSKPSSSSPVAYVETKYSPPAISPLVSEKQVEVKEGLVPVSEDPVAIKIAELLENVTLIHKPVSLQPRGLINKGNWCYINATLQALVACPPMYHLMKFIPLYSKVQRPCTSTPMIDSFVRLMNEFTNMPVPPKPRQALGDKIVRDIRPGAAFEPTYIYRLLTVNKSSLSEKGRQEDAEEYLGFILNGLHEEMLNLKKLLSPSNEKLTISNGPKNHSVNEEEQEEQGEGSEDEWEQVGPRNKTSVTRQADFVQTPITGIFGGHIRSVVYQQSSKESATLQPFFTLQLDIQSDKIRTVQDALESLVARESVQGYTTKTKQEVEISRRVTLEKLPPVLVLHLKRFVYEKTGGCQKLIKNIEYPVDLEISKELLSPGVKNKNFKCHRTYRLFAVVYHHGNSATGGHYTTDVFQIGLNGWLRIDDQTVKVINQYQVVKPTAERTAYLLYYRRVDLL
Sequence of UCHL1 (P09936 whole entry, looked up): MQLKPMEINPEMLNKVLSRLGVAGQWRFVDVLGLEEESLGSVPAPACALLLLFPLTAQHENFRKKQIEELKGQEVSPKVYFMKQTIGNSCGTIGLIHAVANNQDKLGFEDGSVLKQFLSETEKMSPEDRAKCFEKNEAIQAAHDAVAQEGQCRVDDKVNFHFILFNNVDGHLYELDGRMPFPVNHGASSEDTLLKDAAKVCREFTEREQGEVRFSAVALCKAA

Cc1ccn2cc(CNC(=O)CCl)nc2c1.Cl
inactive: OTUD6B -0.283 | OTUD7B -0.682 | PRPF8 0.0356 | PSMD7 -0.104 | UCHL1 -0.67 | UCHL3 -0.0928 | UCHL5 -0.311 | USP10 0.0849 | USP15 -0.244
